Potency data for 15 molecules are collected here from PubChem BioAssay AID2528 (National Center for Advancing Translational Sciences (NCATS), 2010).

Hit rate of the full screen: of about 350,000 compounds, about 700 (0.2%) were called active. A call without a number means that no potency is given here. This is one part of a sample in which actives are shown more often than they occur. The call rests on the fitted dose curve; in most records, active means well fitted inhibition curve with a large enough effect; inconclusive means small, poorly fitted or top-dose-only effect; inactive means flat fitted curve, though single readings scatter.
Potency means the concentration at half of the fitted maximal effect.

RecQ-like DNA helicase BLM (Homo sapiens), sequence (P54132 whole entry, looked up): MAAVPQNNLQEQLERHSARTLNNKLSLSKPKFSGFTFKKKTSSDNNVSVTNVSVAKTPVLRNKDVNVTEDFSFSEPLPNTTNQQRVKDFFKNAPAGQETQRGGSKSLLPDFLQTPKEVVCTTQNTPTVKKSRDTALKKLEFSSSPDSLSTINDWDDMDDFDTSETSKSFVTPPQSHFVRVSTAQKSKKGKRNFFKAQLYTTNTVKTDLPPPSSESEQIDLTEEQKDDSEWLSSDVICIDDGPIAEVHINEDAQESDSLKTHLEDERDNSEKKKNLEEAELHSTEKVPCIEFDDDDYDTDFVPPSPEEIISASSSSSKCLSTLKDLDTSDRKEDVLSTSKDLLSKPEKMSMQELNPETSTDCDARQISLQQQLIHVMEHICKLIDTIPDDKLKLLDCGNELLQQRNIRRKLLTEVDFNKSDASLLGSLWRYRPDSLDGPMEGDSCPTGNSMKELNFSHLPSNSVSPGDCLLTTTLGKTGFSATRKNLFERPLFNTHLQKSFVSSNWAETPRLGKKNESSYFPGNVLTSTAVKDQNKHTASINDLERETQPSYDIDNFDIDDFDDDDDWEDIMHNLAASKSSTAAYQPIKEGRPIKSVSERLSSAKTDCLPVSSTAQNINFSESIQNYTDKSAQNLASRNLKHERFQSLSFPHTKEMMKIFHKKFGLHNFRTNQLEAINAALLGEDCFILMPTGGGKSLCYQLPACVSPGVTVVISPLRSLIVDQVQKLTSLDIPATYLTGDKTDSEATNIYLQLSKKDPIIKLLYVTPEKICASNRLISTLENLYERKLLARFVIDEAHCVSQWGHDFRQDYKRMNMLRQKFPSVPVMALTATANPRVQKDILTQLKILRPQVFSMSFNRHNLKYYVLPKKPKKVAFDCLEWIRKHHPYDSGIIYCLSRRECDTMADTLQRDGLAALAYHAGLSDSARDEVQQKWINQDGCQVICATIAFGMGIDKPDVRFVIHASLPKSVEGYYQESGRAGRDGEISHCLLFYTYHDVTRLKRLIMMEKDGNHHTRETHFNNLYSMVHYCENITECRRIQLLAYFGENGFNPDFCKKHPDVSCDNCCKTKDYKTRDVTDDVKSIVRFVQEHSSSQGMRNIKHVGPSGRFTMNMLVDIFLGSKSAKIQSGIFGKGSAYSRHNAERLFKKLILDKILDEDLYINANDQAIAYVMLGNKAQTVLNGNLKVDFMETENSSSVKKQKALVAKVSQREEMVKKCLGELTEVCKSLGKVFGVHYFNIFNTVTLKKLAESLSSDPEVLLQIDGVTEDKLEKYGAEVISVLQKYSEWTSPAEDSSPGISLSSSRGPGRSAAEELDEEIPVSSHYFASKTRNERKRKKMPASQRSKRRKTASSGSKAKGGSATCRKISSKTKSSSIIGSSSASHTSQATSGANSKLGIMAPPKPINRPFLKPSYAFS

The assay concerns the target RecQ-like DNA helicase BLM (Homo sapiens) (UniProt P54132). Nature of the assay: qHTS Assay for Inhibitors of Bloom's syndrome helicase (BLM). Further: nearly all actives have a fitted effect of over 35% in size. Particulars: recombinant BLM DNA unwinding, fluorescence dequenching; series mostly up to 56.1 µM. The text has this:
Survival of cells and the faithful propagation of the genome depend on elaborate mechanisms of detecting and repairing DNA damage. Treatment of advanced cancer relies on radiation therapy or chemotherapy, which kill cancer cells by causing extensive DNA damage. It is often found, that cancer cells develop resistance to therapy through enhanced activity of DNA repair functions; this has led to an increased interest in developing drugs that interfere with DNA repair, which could sensitize cancer cells to conventional therapy.
This validation qHTS assay pertains to human BLM, which is important in resolving abnormal DNA structures formed during replication or homologous recombination. Shutting down the expression of BLM leads to chromosomal instability and higher radiation sensitivity in cultured cells.
The validation assay was a fluorescence quenching based kinetic qHTS for BLM Helicase DNA unwinding. The activity was measured as ATP-dependent separation of a 20-bp DNA duplex extended by 30-nt single-stranded tails (forked duplex). The forked DNA substrate was tagged with rhodamine fluorophore (carboxytetramethyl rhodamine, TAMRA) and BHQ-2 (Black Hole Quencher 2) dark quencher. Strand separation results in an increase in the fluorescence of TAMRA (excitation 525 nm, emission 598 nm). This substrate construct operates in a red-shifted region where very few compound library members have been noted to fluoresce (PubChem AIDs 593 and 594). An additional feature of the assay is the inclusion of 2.5 ug/ml poly (dIdC), to reduce interference by compounds such as DNA intercalators, a major source of false inhibitors.
Ian Hickson, University of Oxford
Opher Gileadi, Structural Genomics Consortium, University of Oxford
Screening Center PI: Austin, C.P.
Screening Center: NIH Chemical Genomics Center [NCGC]
Three uL of reaction buffer (25 mM Tris-HCl (pH 8.0), 5 mM NaCl, 2 mM MgCl2, 1mM DTT, 0.01% Tween- 20, and 2.5 ug/ml poly(dI-dC), including enzyme (50 nM BLM), were dispensed into a 1536-well Greiner black assay plate via solenoid-valve based nanoliter dispensers. Compounds (23 nl each in columns 5-48) and control (23 nl each in column 2 as dose-response) were transferred via a Kalypsys pintool equipped with a 1536-pin array. The plates were incubated for 15 min at room temperature, and then 1 ul of substrates (200 nM DNA and 2 mM ATP, final concentrations) was added to start the reaction. The plate was transferred into a ViewLux high-throughput CCD imager where the reaction progress was measured in a discontinuous kinetic mode (two reads spaced 2 hours apart, with intermediate room temperature incubation of the covered assay plate) by using standard red-fluorescence optics (excitation filter 525 nm, emission filter 598 nm). Enzyme-free and vehicle (DMSO) controls were included for signal normalization.
A general note: qHTS replaces the single test concentration by a dilution series.
As to `O=C1CCc2cccc3c2N1CC3`, the Potency entry was “inactive”. As for `O=C(OCC1O[C@@H](OC(=O)c2cc(O)c(O)c(O)c2)[C@@H](OC(=O)c2cc(O)c(O)c(O)c2)[C@@H](OC(=O)c2cc(O)c(O)c(O)c2)[C@@H]1OC(=O)c1cc(O)c(O)c(O)c1)c1cc(O)c(O)c(O)c1` (stereo not given in full), the Potency is 0.501 µM (active).

Consider `N#Cc1cc(Br)c(O)c(Br)c1`, for which the Potency result was “inactive”.

`C[C@H]1C/C=C/[C@@H]2[C@@H]3O[C@]3(C)[C@@H](C)[C@H]3[C@H](Cc4ccccc4)NC(=O)[C@]32OC(=O)O/C=C/[C@](C)(O)C1=O`: the Potency entry was “inactive”. The entry for `COC([CH2][Hg])CNC(=O)c1ccccc1OCC(=O)O` (stereo not given) is “inactive”; for `COc1ccc(N2C(=O)/C(=C/c3ccco3)C(=O)NC2=S)cc1` it is 12.6 µM (active).

Regarding `CC[N+](C)(CC)CCC[n+]1c(-c2ccccc2)c2cc(N)ccc2c2ccc(N)cc21`, the Potency is 5.01 µM (active).

On to `CN(C)C[C@H]1CCCC[C@]1(O)c1cccc(O)c1`, for which the Potency entry is “inactive”.

Regarding `C[C@@H]1C[C@H]2CC[C@H](O2)[C@H](C)C(=O)O[C@@H](C)C[C@@H]2CC[C@@H](O2)[C@@H](C)C(=O)O[C@H](C)C[C@H]2CC[C@H](O2)[C@H](C)C(=O)O[C@@H](C)C[C@@H]2CC[C@@H](O2)[C@@H](C)C(=O)O1`, the Potency entry was “inactive”. With `CC(=O)[O][Sn]([c]1ccccc1)([c]1ccccc1)[c]1ccccc1`, the Potency result is “inactive”. For `COc1cccc(N2C(=O)NC(=O)/C(=C\c3ccc([N+](=O)[O-])s3)C2=O)c1`, the Potency result is “inactive”. In the case of `CCN(CC)c1nc(C)cc(OP(=S)(OC)OC)n1` it was “inactive”; in that of `C[C@]12O[C@H](C[C@@]1(O)C(=O)O)n1c3ccccc3c3c4c(c5c6ccccc6n2c5c31)CNC4=O`, “inactive”. On to `CC(C)(Cc1c[nH]c2ccc(Cl)cc12)NCCOc1ccccc1OCC1CC1`, for which the Potency entry is “inactive”.

In the case of `CCCCCCCCCCCCN=C(N)N`, the Potency result is “inactive”.
